Bioassay records deposited in PubChem by several laboratories.
MPTP block: mitochondrial permeability transition pore inhibitors, primary screen, biochemical, isolated mouse mitochondria, absorbance | Ca2+ swelling absorbance, 30 min | inhibition, % at 10 µM | 360,000 tested, 1.4% active | AID 602449, 2012;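 active = inhibition of 50% or more, scaled per plate between neutral and stimulator controls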;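 note: 0% = DMSO wells given calcium and 100% = 1 mM EGTA wells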
FAS TE block: FAS thioesterase domain inhibitors, primary screen, biochemical, fluorescence intensity, uHTS; Fatty acid synthase (Homo sapiens), P49327; recombinant FAS-TE, OMFH fluorogenic substrate, fluorescence endpoint; inhibition, % at 15 µM; 360,000 tested, 0.67% active; AID 602261, 2012;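 active = compounds whose normalised, plate-corrected inhibition of enzyme fluorescence in the single-dose primary screen is 50% or more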;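 note: 0% = DMSO with enzyme and 100% = substrate without enzyme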
Myeloid diff 2: induction of myeloid progenitor differentiation, primary screen, cell-based, flow cytometry, MLPCN library; ER-HoxA9 myeloid progenitors, lysozyme-GFP differentiation; calls only at 10 µM; 360,000 tested, 1% active; AID 624256, 2012;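 active = normalized GFP-positive differentiation at or above the plate's own cutoff, the solvent-only control mean plus 3 SD; inconclusive = no clear call, values can overlap the other calls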;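 note: cells exposed to compound for four days before flow analysis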
rCAG RNA binder: binders of r(CAG) RNA repeats, primary screen, biochemical, fluorescence. r(CAG) RNA repeat, TO-PRO-1 dye displacement fluorescence. inhibition, % at 3 µM. 370,000 tested, 1.3% active. AID 651821, 2012;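 active = inhibition above the plate cutoff, the mean of all test compounds on that plate plus 3 SD, cut at about 35% in these data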;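 note: 0% = DMSO alone and 100% = 100 µM mitoxantrone as full dye displacement; higher means more dye released from RNA so lower well fluorescence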
NR3A LBD binder: binders of NR3A ligand-binding domain, primary screen, biophysical, differential scanning fluorimetry, uHTS | NR3A LBD differential scanning fluorimetry, Tm shift; 0% = protein alone, 100% = glycine-bound protein | Tm shift relative to glycine control, % at 25 µM | 340,000 tested, 2.5% active;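 active = melting temperature shift of at least 10% of the positive control shift, at one fixed dose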
FAS-TE inh conf: FAS thioesterase domain inhibitors, confirmation, biochemical, fluorescence intensity, single concentration. shares compounds with FAS TE block. recombinant FAS-TE, OMFH fluorogenic substrate. inhibition, % at 15 µM. 2,300 tested, 45% active. AID 624325, 2012;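 active = compounds inhibiting the enzyme by at least 50% at 15 µM in any one of the replicates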;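 note: 0% = enzyme with DMSO only and 100% = wells lacking enzyme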
Numbers without * were called inactive; i = inactive; ? = inconclusive; · = not tested or not shown; + = active, no number. In the library only some 5.7% were active in any assay of this set; here they are far more common.

SMILES	MPTP block	FAS TE block	Myeloid diff 2	rCAG RNA binder	NR3A LBD binder	FAS-TE inh conf
O=S1(=O)CC2c3ccccc3CCN2CN1CCc1ccccc1 (stereo not drawn)	·	·	·	0	·	·
C[C@H](CO)N1C[C@H](C)[C@@H](CN(C)C(=O)NC2CCCCC2)Oc2c(NC(=O)Nc3ccc4c(c3)OCO4)cccc2C1=O	1	82*	i	1	-1	85*
O=C(CCCCCn1c(=S)[nH]c2ccc(N3CCOCC3)cc2c1=O)NC1CCN(Cc2ccccc2)CC1	21	-2	i	-6	-4	·
CSc1cccc(NC(=O)c2cnccn2)c1	0	0	i	2	0	·
O=C(Nc1ccc2c(c1)OCO2)c1cc(-c2cccc(O)c2)on1	0	-1	·	14	3	·
NC(=O)[C@H]1CC2(CC(c3cccc(NC(=O)CC(c4ccccc4)c4ccccc4)c3)=NO2)CN1C(=O)C(c1ccccc1)c1ccccc1 (stereo partly drawn)	-2	67*	i	25	3	22
O=C(CC1C[C@H](C(=O)N2CCOCC2)[C@@]2(CCC3CCCC3)c3[nH]c4ccccc4c3CCN2C1=O)NCCC1=CCCCC1 (stereo partly drawn)	16	73*	i	3	0	39*
CCc1c(C2(O)CCCCC2)[nH]c2ccc(C(F)(F)F)cc12	21	33	i	0	7	·
C[N+]1(CC(=O)Nc2ccccc2Cl)CCN(C(=O)c2cccs2)CC1	-1	-4	i	0	0	·
Cc1ccc2c(c1)[C@H]1[C@H](CO2)[C@H](c2ccccc2)[C@]2(C)C(=O)Nc3ccccc3C(=O)N12	1	53*	·	7	-2	30
Cc1cccc(C)c1-n1nnnc1C1(C)CCC(=O)N1Cc1cccc(C(F)(F)F)c1 (stereo not drawn)	-1	8	i	-1	·	·
COc1cccc(CN(C)C(=O)[C@H]2O[C@@H](n3cnc4c(=O)[nH]c(N)nc43)[C@H](O)[C@@H]2O)c1	·	·	·	0	·	·
Cc1ccc(N2C(=O)C3CC(c4ccccc4)=C4C5C=CC(C6C(=O)N(c7ccc(C)cc7)C(=O)C56)C4C3C2=O)cc1 (stereo not drawn)	-2	85*	i	5	-6	9
O=C1[C@H]2[C@@H](c3ccc(C(F)(F)F)cc3)N[C@]3(CCCN(Cc4ccc(C(F)(F)F)cc4)C3=O)[C@H]2C(=O)N1Cc1ccccc1	-3	55*	i	4	·	16
Cc1cccc(NC(=O)CSCC(=O)Nc2sccc2C#N)c1	0	-4	i	10	0	·
COc1ccc(C2=NN(C(=O)CSc3nc(=O)n4cc(C)ccc4n3)C(c3ccc(C)cc3)C2)cc1 (stereo not drawn)	-2	69*	i	6	1	40*
COC(=O)[C@]12C[C@H](CC(=O)NCCc3ccccc3OC)C(=O)N(Cc3ccco3)C1=C[C@H](C1CCCC1)O[C@@H]2C	·	·	·	1	·	·
CCSc1nc2sc3c(c2c(=O)[nH]1)CCc1ccccc1-3	2	23	i	12	0	·
Cc1cc(C)c(C(=O)COC(=O)c2cc([N+](=O)[O-])ccc2NCCO)cc1C	-4	52*	i	12	1	37*
Cc1cc(C)c(C#N)c(SCC(=O)c2ccc(Cl)cc2Cl)n1	2	72*	?	1	-4	37*
CCN1CCN(c2ccc(S(=O)(=O)N3CCCCC3)cc2NC(=O)/C=C/c2ccc([N+](=O)[O-])cc2)CC1	-1	28	i	6	-4	·
CN(c1ccccc1)S(=O)(=O)c1cccc(NC(=O)CCNC(=O)c2ccc([N+](=O)[O-])cc2)c1	1	54*	i	7	-1	61*
COc1ccc(S[C@]2(C(=O)N(C)C)CC(=O)N(c3ccc(C#N)cc3)[C@@H]2c2ccc(OC)cc2)cc1	·	·	·	3	·	·
COC(=O)[C@]12C[C@H](CC(=O)NCc3cccc(C(F)(F)F)c3)C(=O)N(Cc3ccc4c(c3)OCO4)C1=C[C@H](C(C)(C)C)O[C@@H]2C	·	·	·	3	·	·
O=C(O)Cc1ccc(NS(=O)(=O)c2ccccc2Cl)cc1	-1	-9	i	1	1	·
SMILES	MPTP block	FAS TE block	Myeloid diff 2	rCAG RNA binder	NR3A LBD binder	FAS-TE inh conf
Cc1[nH]nc2c1C(c1ccc(F)cc1)N(Cc1ccccc1)C2=O (stereo not drawn)	·	·	·	2	·	·
Cc1nn(-c2ccccc2)c(N2CCCC2)c1/C=N/NC(=O)c1cc(-c2ccccn2)nc2ccccc12	-1	77*	i	15	-1	26
Cc1ccc([N+](=O)[O-])cc1NC(=O)CN(C(=O)c1ccccc1Cl)C1CCCCC1	2	74*	i	2	-13	15
O=C(CSc1nc2ccccc2nc1N1CCOCC1)NCc1ccc(Cl)cc1Cl	·	·	·	2	·	·
COC(=O)C1CCC(CNC(=O)C(Cc2ccc3c(c2)OCO3)NC(C)=O)CC1 (stereo not drawn)	·	·	·	3	·	·
COc1ccc(C2(CNC(=O)c3cccc([N+](=O)[O-])c3)CCCCC2)cc1OC	9	51*	i	-3	-8	70*
COc1ccc(OC)c(-c2nc3cc4ccccc4cc3nc2-c2ccccc2)c1	3	53*	i	4	-1	14
CN(CC(=O)Nc1ccc(Cl)c(C(F)(F)F)c1)C(=O)C1CC(=O)N(c2ccc3c(c2)OCCO3)C1 (stereo not drawn)	0	54*	i	2	·	27*
COc1ccc(F)cc1-c1cc(C(=O)NCc2ccc(C(F)(F)F)cc2)[nH]n1	0	53*	i	1	·	13
CCOc1ccc(S(=O)(=O)N2CCC(C(=O)Nc3ccc(C)c(S(=O)(=O)N4CCOCC4)c3)CC2)cc1	-2	52*	+	4	-3	29
Cc1nc(N2CCN(S(=O)(=O)c3ccccc3C#N)CC2)c2c(-c3cccs3)csc2n1	3	51*	i	3	-2	30
Cn1cc(Br)c(C(=O)NC2CCCCCC2)n1	-2	-3	i	-3	-1	·
COc1ccc(C(=O)N/C(=C/c2cccnc2)C(=O)N2CCN(C)CC2)cc1OC	0	-8	i	-3	-1	·
CC(C)NC(=O)N(C)C[C@H]1Oc2c(NC(=O)Nc3ccc(C(F)(F)F)cc3)cccc2C(=O)N([C@H](C)CO)C[C@@H]1C	0	82*	i	-3	1	86*
CN(C)N=C1c2cc(S(=O)(=O)N3CCOCC3)ccc2-c2ccc(S(=O)(=O)N3CCOCC3)cc21	-4	50*	i	3	4	25
O=C(Nc1ccc(Cl)c(Cl)c1)Nc1ccc([N+](=O)[O-])cn1	30	16	i	0	-14	·
O=C(Nc1ccc2c(c1)OCO2)O[C@@H]1C[C@H]2CCCC(=O)N3CC[C@@H](C1)[C@@H]23	-1	-8	i	2	-3	·
